SMILES strings stand for the structures. This is part of a sample that, as a whole, favours compounds with a hit. Of some 83,000 tested, about 20% had one in any assay.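 Method: cells in 96-well plates; compound added at one concentration; 48 h incubation; percent growth measured; values under 10 scored active.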 Values without a mark were called inactive. The source made the active and inactive calls.

Assay in all cases: NCI-60 one-dose screen, 48 h (100 = growth as untreated, 0 = no growth, -100 = all killed)
Conditions in all cases: 10 µM unless noted

Test [1] concerns NCI-H23 lung.
For test [2], the system named is NCI-H226 lung.
Test [3] relates to NCI-H322M lung.
Test [4] relates to HOP-62 NSCLC.
The subject of test [5] is NCI-H460 lung.
Test [6] concerns HOP-92 NSCLC.
Test [7] relates to NCI-H522 lung.
In test [8] the test system is A549/ATCC NSCLC.
The test system of test [9] is 786-0 renal.
In test [10] the test system is COLO 205 colon.
Test [11] deals with DU-145 prostate.
The test system of test [12] is K-562 leukemia.
Test [13] deals with MALME-3M melanoma.
In test [14] the test system is MDA-MB-231 breast.
The test system of test [15] is RXF 393 renal.
Test [16] has as its system SF-268 CNS.
The test system of test [17] is SF-295 CNS.
Test [18] deals with SF-539 CNS.
The test system of test [19] is UACC-257 melanoma.
The test system of test [20] is M14 melanoma.

Consider `Cc1cccc(-[n+]2noc(N)n2)c1`, for which the growth is 85.5% in test [1]; 80.8% in test [2]; 87.7% in test [3]; 87.3% in test [4]; 80.9% in test [5]; 65% in test [6]. In addition, the growth in test [7] is 50.9%; in test [8] it was 102%; in [9], 93.8%; in test [10], 95.7%; in test [11] it was 75.4%; in [12], 20.2%. Also, the growth is 86.4% in test [13]; 53.7% in test [14]; 99.1% in test [15]; 81.9% in test [16]; 84.5% in test [17]; 91.6% in test [18]. Further, the growth in test [19] was 95.2%; in [20], 88.4%.
In the case of `Clc1cccc(Cl)c1CSc1nc2ccccc2n2cccc12`, the growth in test [1] is 90.6%; in [2], 99.1%; in test [3], 71.8%; in test [4] it was 101%; in test [5], 105%; in test [6], 94%. Further, the growth in [7] is 68.3%; in test [8] it was 95.4%; in test [9] it was 96.9%; in test [10], 91.2%; in [11], 92.8%; in test [12], 89%. The growth in test [13] was 91.4%; in test [14] it was 98.2%; in test [15] it was 97.6%; in test [16], 96.9%; in [17], 98%; in test [18], 102%. Besides, the growth in [19] is 95.6%; in [20] it was 94.1%.
As to `CCN(Cc1ccc(Cl)c(Cl)c1)c1ccc2nc(N)nc(N)c2c1C`, the growth in test [1] is -76.6% (active); in test [2], -62.2% (active); in test [3], -94.3% (active); in test [4] it was -74.2% (active); in test [5], -95.8% (active); in [6], -90.9% (active). Moreover, the growth in test [7] was -64.7% (active); in test [8], -55.9% (active); in test [9] it was -89.5% (active); in test [10], -96.1% (active); in [11], -85.5% (active); in test [12], -83.9% (active). The growth was -84% (active) in test [13]; -84.9% (active) in test [14]; -80.1% (active) in test [15]; -70.1% (active) in [16]; -62.8% (active) in test [17]; -97.8% (active) in [18]. Further, the values for the growth in test [19] and in [20] were -77.7% (active) and -70.1% (active), respectively.
As for `BrCc1cccc(C[P+](c2ccccc2)(c2ccccc2)c2ccccc2)c1`, the growth in [1] was 87%; in test [2], 73.7%; in test [3], 89%; in [4] it was 33.8%; in [5], 48.5%; in test [6], 32%. Further, the growth is 24.6% in test [7]; 69.4% in [8]; 98.8% in test [9]; -35.3% (active) in test [10]; 64.9% in test [11]; 28.8% in [12]. In addition, the growth in test [13] was 38.3%; in [14], 93.2%; in test [15], 84.4%; in [16], 56.4%; in [17], 72.2%; in test [18] it was 35.4%. Also, the values for the growth in test [19] and in [20] were 14.2% and 51.4%, respectively.
On to `CCCCOC(=O)c1ccccc1O`, for which the growth is 108% in [1]; 105% in test [2]; 112% in [3]; 110% in test [4]; 113% in test [5]; 111% in test [6]. In addition, the growth in [7] is 125%; in test [8], 113%; in test [9], 109%; in test [10] it was 115%; in [11] it was 120%; in test [12], 131%. Also, the growth in test [13] is 104%; in [14], 104%; in test [15], 161%; in test [16] it was 117%; in test [17] it was 110%; in [18] it was 106%. Besides, the growth was 99.4% in [19] and 117% in [20].
On to `CCCCCCCCCCCCCC/C=C\C(CC(=O)O)C(=O)O` (stereo not given), for which the growth was 108% in [1]; 109% in [2]; 117% in [3]; 105% in [4]; 106% in [5]; 106% in test [6]. The growth in test [7] is 107%; in test [8] it was 103%; in [9], 103%; in test [10] it was 97.7%; in test [11] it was 110%; in [12], 154%. In addition, the growth in test [13] is 123%; in [14], 102%; in test [15] it was 117%; in test [16] it was 103%; in test [17], 110%; in test [18] it was 108%. The results for the growth in [19] and in [20] were 107% and 103%, respectively.
Turning to `CC(=O)c1ccc(C)cc1`, the growth in [1] was 104%; in test [2], 102%; in test [3] it was 90%; in [4], 107%; in [5] it was 106%; in test [6], 88.3%. Moreover, the growth in [7] was 103%; in test [8], 114%; in test [9], 120%; in test [10], 116%; in test [11], 114%; in [12], 114%. Moreover, the growth is 90.8% in test [13]; 114% in test [14]; 97.6% in [15]; 107% in test [16]; 109% in test [17]; 114% in [18]. Further, the growth was 92% in test [19] and 107% in [20].
Take `C=CCc1cc(OC)c(O)c(OC)c1`: the growth was 105% in test [1]; 93.8% in test [2]; 124% in [3]; 97.4% in test [4]; 108% in test [5]; 105% in [6]. Also, the growth in [7] is 92.2%; in test [8], 83.9%; in test [9] it was 102%; in test [10] it was 105%; in test [11], 107%; in test [12] it was 119%. The growth in [13] is 95.1%; in [14], 104%; in [15] it was 119%; in [16], 97%; in test [17] it was 97.3%; in test [18] it was 92.1%. Also, the growth in test [19] and in [20] was 101% throughout.
Consider `CN(C)CCOC(=O)Nc1ccc(Cc2ccc(NC(=O)OCCN(C)C)cc2)cc1`, for which the growth in [1] was 94.1% [100 µM]; in test [2] it was 111% [100 µM]; in test [3], 96.8% [100 µM]; in [4], 97.7% [100 µM]; in test [5] it was 92% [100 µM]; in test [6] it was 32.7% [100 µM]. In addition, the growth in [7] is 85.2% [100 µM]; in test [8], 75.8% [100 µM]; in [9], 60.1% [100 µM]; in test [10] it was 84.2% [100 µM]; in [11], 86.3% [100 µM]; in test [12] it was -30.1% [100 µM] (active). Moreover, the growth in test [13] was 69.1% [100 µM]; in [14], 65.8% [100 µM]; in test [15], 32.2% [100 µM]; in [16] it was 90.3% [100 µM]; in test [17], 87.6% [100 µM]; in test [18], -66.5% [100 µM] (active). For the same compound, the growth in test [19] was -61.6% [100 µM] (active); in test [20] it was -38.6% [100 µM] (active).

These data come from PubChem BioAssay (NCI).
